PubChem BioAssay
The source made the active and inactive calls. Unless noted, how the calls were made is not given here.

Key:
[1] = resazurin metabolic signal in HepG2 cells – cell-based, resazurin fluorescence, 24 h, PK04 Diversity Set, profiling panel (AID 1172); details: HepG2 viability, higher = more signal
[2] = budding yeast growth changes without added modifier – OD600, strain BY4716, 24 h, basal condition, primary screen (AID 1173); details: S. cerevisiae BY4716 growth, OD600, 24 h; higher = more signal, called active from +8 up or from −8 down
[3] = viability profiling in MM1S myeloma cells – cell-based, resazurin fluorescence, basal, 24 h, PK04 Diversity Set, profiling panel (AID 1174); details: higher = more signal, called active from +8 up or from −8 down;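 further: MM1S multiple myeloma cell line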
[4] = biological target: Dihydroorotate dehydrogenase (quinone), mitochondrial (Plasmodium falciparum (isolate 3D7)) (UniProt Q08210); assay: inhibition of P. falciparum DHODH – biochemical, C-terminal His tag, absorbance 600 nm, primary screen (AID 1175); details: PfDHODH enzyme, DCIP absorbance 600 nm; higher = more signal, called active from +8 up or from −8 down;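 further: recombinant parasite enzyme with a five histidine tag at its C terminus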
Sequence of Dihydroorotate dehydrogenase (quinone), mitochondrial (Plasmodium falciparum (isolate 3D7)) (Q08210 whole entry, looked up): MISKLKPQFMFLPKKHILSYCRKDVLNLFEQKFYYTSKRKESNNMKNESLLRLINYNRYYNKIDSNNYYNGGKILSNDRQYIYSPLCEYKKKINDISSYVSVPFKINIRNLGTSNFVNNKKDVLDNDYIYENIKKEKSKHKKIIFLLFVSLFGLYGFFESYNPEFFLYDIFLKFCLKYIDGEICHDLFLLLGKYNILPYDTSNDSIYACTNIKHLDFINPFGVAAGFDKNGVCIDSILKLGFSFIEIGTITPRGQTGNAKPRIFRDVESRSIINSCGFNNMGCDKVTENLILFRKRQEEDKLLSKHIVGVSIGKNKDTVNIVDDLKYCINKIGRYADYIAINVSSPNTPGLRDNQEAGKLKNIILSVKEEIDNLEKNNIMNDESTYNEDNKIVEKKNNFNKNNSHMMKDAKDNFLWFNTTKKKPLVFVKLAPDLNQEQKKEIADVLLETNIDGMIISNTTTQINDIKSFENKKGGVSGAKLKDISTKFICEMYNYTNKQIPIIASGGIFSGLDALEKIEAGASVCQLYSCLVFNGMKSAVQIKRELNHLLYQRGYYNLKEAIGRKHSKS

[5] = inhibition of PAO1 biofilm formation – strain PAO1, LB-PBS medium, absorbance 600 nm, primary screen (AID 1176); details: P. aeruginosa PAO1 growth/biofilm, A600, 12 h; higher = more signal
[6] = growth modulation of vineyard yeast isolate – strain RM11-1a, OD600, basal, 24 h, primary screen (AID 1177);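 further: cultures grown under basal conditions with no added stressor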; details: S. cerevisiae RM11-1a growth, OD600, 24 h; higher = more signal, called active from +8 up or from −8 down
[7] = growth of efflux-deficient E. coli DRC39 – strain DRC39, OD650, 24 h, E. coli filamentation inducers, primary screen (AID 1178);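 further: growth measured as culture turbidity by optical density at 650 nm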; details: E. coli DRC39 acrAB, higher = more signal, called active from +8 up or from −8 down
[8] = growth of efflux-deficient E. coli DRC39 – strain DRC39, OD650, 48 h, E. coli filamentation inducers, primary screen (AID 1179);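 further: screen aims at cell division blockers that make cells filament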; details: E. coli DRC39 delta-acrAB growth, higher = more signal, called active from +8 up or from −8 down
[9] = viability profiling in RPMI8226 myeloma cells – cell-based, resazurin fluorescence, basal, 24 h, PK04 Diversity Set, profiling panel (AID 1180); details: higher = more signal;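 further: RPMI8826 multiple myeloma cell line at 5000 cells per well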
[10] = biological target: E3 ubiquitin-protein ligase XIAP (Homo sapiens) (UniProt P98170); assay: small molecules binding XIAP protein – biophysical, small-molecule microarray, fluorescence 635 nm, primary screen (AID 1181); details: higher = more signal;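 further: score merges 667 nm emission and signal to noise over triplicate slides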
Sequence of E3 ubiquitin-protein ligase XIAP (Homo sapiens) (P98170 whole entry, looked up, the tested form may be a part): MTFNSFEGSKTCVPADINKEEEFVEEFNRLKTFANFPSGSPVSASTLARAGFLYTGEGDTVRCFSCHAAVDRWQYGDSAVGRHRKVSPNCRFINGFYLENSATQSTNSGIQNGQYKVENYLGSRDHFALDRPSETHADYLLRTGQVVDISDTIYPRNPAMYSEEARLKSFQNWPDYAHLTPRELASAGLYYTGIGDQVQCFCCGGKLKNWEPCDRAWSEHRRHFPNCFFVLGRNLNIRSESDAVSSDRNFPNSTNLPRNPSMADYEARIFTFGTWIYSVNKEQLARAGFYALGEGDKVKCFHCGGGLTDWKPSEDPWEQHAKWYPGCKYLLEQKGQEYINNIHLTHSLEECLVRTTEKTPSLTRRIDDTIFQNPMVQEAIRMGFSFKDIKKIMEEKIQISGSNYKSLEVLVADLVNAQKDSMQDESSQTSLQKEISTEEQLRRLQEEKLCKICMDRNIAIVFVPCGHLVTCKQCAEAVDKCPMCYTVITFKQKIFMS

[11] = test system: XIP peptide (Xip251-270) binding; assay: XIP fragment 251-270 binding compounds – biochemical, small-molecule microarray, fluorescence 635/667 nm, 0.1 µg/mL protein, primary screen (AID 1182); details: fluorescent protein binding, 635 nm, higher = more signal, called active from +8 up or from −8 down
XIP peptide (Xip251-270) = assay: compounds binding XIP fragment 251-270 – biochemical, small-molecule microarray, fluorescence 635/667 nm, 0.5 µg/mL protein, primary screen (AID 1183); details: fluorescence 635 nm, higher = more signal
[12] = blood-stage malaria parasite viability loss – strain 3D7, DAPI fluorescence, 100 nL, primary screen (AID 1184);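 further: parasites grown inside human red blood cells in medium with human serum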; details: P. falciparum 3D7 growth, 3 d, higher = more signal
[13] = biological target: Homeobox protein Hox-A13 (Mus musculus) (UniProt Q62424); assay: disruptors of Hoxa13 oligonucleotide interaction – biochemical, fluorescence polarization, labeled oligonucleotide, primary screen (AID 1185); details: Hoxa13:DNA binding, 15 min, higher = more signal, called active from +8 up or from −8 down
Sequence of Homeobox protein Hox-A13 (Mus musculus) (Q62424 whole entry, looked up): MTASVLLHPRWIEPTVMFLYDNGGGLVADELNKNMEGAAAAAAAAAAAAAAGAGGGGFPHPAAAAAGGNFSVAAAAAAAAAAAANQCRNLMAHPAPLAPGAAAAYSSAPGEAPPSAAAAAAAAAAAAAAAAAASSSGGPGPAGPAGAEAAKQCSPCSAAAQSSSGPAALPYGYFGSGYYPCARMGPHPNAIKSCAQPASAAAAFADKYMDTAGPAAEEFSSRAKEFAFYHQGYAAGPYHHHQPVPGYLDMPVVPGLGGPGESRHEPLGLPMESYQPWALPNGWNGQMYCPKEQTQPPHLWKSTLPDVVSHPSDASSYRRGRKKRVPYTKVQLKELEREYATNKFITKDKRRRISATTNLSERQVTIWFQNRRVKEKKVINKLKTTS

[14] = blockers of DNA damage checkpoint Chk1 activation – imaging, HeLa, hydroxyurea, phospho-Chk1 antibody, percent positive cells, primary screen (AID 1186); details: hydroxyurea-induced phospho-Chk1 immunofluorescence imaging, higher = more signal
[15] = blockers of DNA damage checkpoint Chk1 activation – imaging, HeLa, hydroxyurea, phospho-Chk1 nuclear intensity, primary screen (AID 1187); details: hydroxyurea-induced phospho-Chk1 immunofluorescence imaging, higher = more signal

SMILES | z-score [1] | z-score [2] | z-score [3] | composite z-score [4] | z-score [5] | z-score [6] | z-score [7] | z-score [8] | z-score [9] | composite z-score [10] | composite z-score [11] | composite z-score (XIP peptide (Xip251-270)) | z-score [12] | z-score [13] | z-score [14] | z-score [15]
C=CCOC(=O)[C@H]1[C@@H]2C(=O)O[C@@H](c3ccccc3)[C@@H](c3ccccc3)N2[C@@H](c2ccc(OCCOC(=O)[C@H]3C[C@H]4C(=O)N[C@@H](CCCCNC(C)=O)C(=O)N4[C@H]3c3ccc(O)cc3)cc2)[C@]12C(=O)Nc1ccccc12 | 2.07 | -1.68 (inactive) | 1.74 (inactive) | -0.875 (inactive) | 2.52 (inactive) | -2.05 (inactive) | 2.63 (inactive) | 2.11 (inactive) | 1.11 | 0.0013 | 2.69 (inactive) | 0.685 | -1.72 | -1.06 (inactive) | 0.203 (inactive) | 0.261 (inactive)
C=CCC(OC(C)=O)[C@@H]1[C@@H](N(Cc2ccc(-c3cccc(C(F)(F)F)c3)o2)C(=O)c2ccc(-c3ccccc3)cc2)c2cc(OCCCO)ccc2N1C(=O)c1ccc2ccccc2n1 (stereo partly drawn) | -0.0845 | 1.59 (inactive) | 0.328 (inactive) | -0.32 (inactive) | 0.857 (inactive) | 0.859 (inactive) | -0.347 (inactive) | -0.302 (inactive) | -0.556 | -0.152 | -0.211 (inactive) | -0.102 | -0.746 | -1.33 (inactive) | 0.768 (inactive) | 0.615 (inactive)
O=C1NC(=O)C2C1C=CC(C(O)c1cccc3ccccc13)N2Nc1ccc(Cl)cc1Cl (stereo not drawn) | -2.01 | -4.99 (inactive) | -1.66 (inactive) | 0.847 (inactive) | 0.875 (inactive) | 0.981 (inactive) | -0.693 (inactive) | -0.726 (inactive) | -1.84 | 0.351 | 1.46 (inactive) | 0.497 | -0.0879 | -4.57 (inactive) | 0.461 (inactive) | 0.3 (inactive)
C=C(/C(=C/C[C@H](OC(C)=O)c1ccccc1OCCO)c1cc(C(=O)OC)ccc1OC)C(C)C | -0.169 | -2.2 (inactive) | 0.121 (inactive) | -1.96 (inactive) | -0.529 (inactive) | -0.0703 (inactive) | -0.0536 (inactive) | -0.216 (inactive) | 0.0967 | 0.13 | -0.2 (inactive) | -0.239 | -2.42 | -4.07 (inactive) | -0.0815 (inactive) | -0.292 (inactive)
C=C(/C(=C/C[C@H](OC(=O)c1ccncc1)c1ccc(CO)o1)c1cc(C(=O)OC)ccc1OC)C(C)C | -0.154 | -0.368 (inactive) | -0.797 (inactive) | -0.913 (inactive) | 1.38 (inactive) | 0.112 (inactive) | -0.825 (inactive) | -0.655 (inactive) | -0.9 | -0.124 | 0.0474 (inactive) | 0.554 | -0.114 | -5.26 (inactive) | -0.291 (inactive) | -0.218 (inactive)
CN(C)CCCNC(=O)[C@@]1(C)c2ccccc2C(=O)N(Cc2ccccc2)[C@H]1c1ccc(CO)cc1 | -0.834 | 0.384 (inactive) | 0.367 (inactive) | -0.106 (inactive) | 0.683 (inactive) | 0.861 (inactive) | -0.147 (inactive) | -0.0983 (inactive) | 0.009 | 0.0155 | -0.328 (inactive) | -0.711 | -0.649 | -2.18 (inactive) | 0.559 (inactive) | 0.749 (inactive)
CC(C)C[C@@H]1NC(=O)[C@@H]2C[C@H](C(=O)NCCCCCN)[C@H](c3ccc(O)cc3)N2C1=O | -1.3 | 0.732 (inactive) | -0.205 (inactive) | 0.582 (inactive) | -0.226 (inactive) | 1.04 (inactive) | -0.496 (inactive) | -0.728 (inactive) | -0.354 | 0.0015 | 0.0938 (inactive) | 0.725 | 0.179 | -1.88 (inactive) | -0.223 (inactive) | 0.0212 (inactive)
COc1ccc(NC(=O)O[C@H]2[C@H](OC(=O)Nc3ccccc3)[C@H](OC(=O)Nc3ccccc3)[C@@H](OC)O[C@@H]2CO)cc1 | -1.05 | 0.593 (inactive) | -1.49 (inactive) | 1.59 (inactive) | 0.509 (inactive) | 0.767 (inactive) | 0.124 (inactive) | 0.0606 (inactive) | -0.936 | -0.0599 | 0.635 (inactive) | 0.934 | -2.37 | -6.24 (inactive) | 0.131 (inactive) | 0.288 (inactive)
COCCOC(=O)N1C(=O)[C@@]2(c3cc(C#CCCO)ccc31)[C@H](C(=O)Nc1nc3ccccc3s1)[C@H]1C(=O)O[C@H](c3ccccc3)[C@H](c3ccccc3)N1[C@@H]2c1ccccc1OCCO | 0.316 | 2.04 (inactive) | -0.459 (inactive) | 1.1 (inactive) | 1.7 (inactive) | 1.91 (inactive) | -0.0306 (inactive) | -0.339 (inactive) | -1.28 | -0.115 | 0.0261 (inactive) | 0.73 | -1.68 | 2.62 (inactive) | 0.225 (inactive) | 0.416 (inactive)
C=C(COC)/C(=C/C[C@H](OC(=O)c1ccncc1)c1ccccc1OCCO)c1cnc2ccccc2c1 | 2.02 | -0.865 (inactive) | 0.247 (inactive) | -3.12 (inactive) | -0.104 (inactive) | -0.0351 (inactive) | 0.213 (inactive) | -0.121 (inactive) | 0.377 | -0.0102 | 0.683 (inactive) | 0.612 | -2.99 | -5.29 (inactive) | -0.446 (inactive) | -0.166 (inactive)
CC(C)N1C(=O)C[C@@](C(=O)NCCCN(C)C)(c2ccc([N+](=O)[O-])cc2)[C@H]1c1ccc(CO)cc1 | 0.0314 | -0.67 (inactive) | -1.21 (inactive) | 0.352 (inactive) | 0.745 (inactive) | -0.379 (inactive) | -0.328 (inactive) | -1.02 (inactive) | -0.198 | -0.267 | -0.324 (inactive) | 0.51 | 0.0784 | -2.62 (inactive) | 0.414 (inactive) | 0.273 (inactive)
COC(=O)c1cn(C[C@@H](Cc2ccccc2)NC(=O)N[C@H](CO)CCc2oc(C(C)=O)c(C(=O)OC)c2C(=O)OC)nn1 | 0.0852 | -1.3 (inactive) | 0.438 (inactive) | 0.223 (inactive) | -0.227 (inactive) | -0.504 (inactive) | 1.3 (inactive) | 0.604 (inactive) | -0.181 | -0.02 | 0.224 (inactive) | 0.111 | -0.818 | -4.33 (inactive) | -0.406 (inactive) | -0.043 (inactive)
C=CCC(OC(C)=O)[C@@H]1[C@@H](N(Cc2cc3ccccc3o2)C(=O)c2ccc(C)cc2)c2cc(OCCCO)ccc2N1C(=O)Cc1ccc(OC)cc1 (stereo partly drawn) | 0.564 | -0.859 (inactive) | 0.655 (inactive) | 0.889 (inactive) | 0.0885 (inactive) | 0.634 (inactive) | -0.506 (inactive) | -0.0196 (inactive) | 0.618 | -0.102 | -0.23 (inactive) | 0.0544 | -0.901 | -2.07 (inactive) | -0.0554 (inactive) | -0.601 (inactive)
C=CCNC(=O)[C@@H]1[C@H]2C(=O)O[C@H](c3ccccc3)[C@H](c3ccccc3)N2[C@H](c2ccc(O)cc2)[C@@]12C(=O)N(C(=O)OCCOC)c1ccc(C#CC3(O)CCCCCC3)cc12 | 0.919 | 0.444 (inactive) | -0.689 (inactive) | 0.263 (inactive) | -0.123 (inactive) | 0.3 (inactive) | 0.891 (inactive) | 0.957 (inactive) | 0.196 | -0.391 | 0.0275 (inactive) | 0.557 | 0.359 | 0.16 (inactive) | -0.209 (inactive) | -0.468 (inactive)
COc1ccccc1CN1C(=O)c2ccccc2[C@@]2(Cc3ccccc3N(CC(F)(F)F)C2=O)[C@@H]1c1ccc(CO)cc1 | -0.108 | 0.981 (inactive) | -0.987 (inactive) | -11.7 (active) | 0.723 (inactive) | 0.36 (inactive) | 0.224 (inactive) | 0.499 (inactive) | -0.624 | 0.0819 | 0.182 (inactive) | 0.555 | -0.384 | -0.814 (inactive) | 0.149 (inactive) | 0.312 (inactive)
COCCOC(=O)N1C(=O)[C@@]2(c3cc(C#Cc4ccc(OC)cc4)ccc31)[C@H](c1ccc(O)cc1)N1[C@H](c3ccccc3)[C@H](c3ccccc3)OC(=O)[C@H]1[C@@H]2C(=O)N1CCCCCCC1 | -0.113 | 0.603 (inactive) | -0.431 (inactive) | -0.15 (inactive) | 0.213 (inactive) | 0.266 (inactive) | -0.551 (inactive) | -0.341 (inactive) | -0.332 | -0.158 | 0.711 (inactive) | 0.436 | -1.55 | 1.36 (inactive) | -0.0871 (inactive) | -0.171 (inactive)
CC=CC(O)C1C=CC2C(=O)N(c3ccccc3)C(=O)C2N1Nc1ccccc1F (stereo not drawn) | -0.471 | -0.383 (inactive) | -0.424 (inactive) | -0.813 (inactive) | 1.21 (inactive) | 0.503 (inactive) | -0.382 (inactive) | -0.279 (inactive) | -0.788 | 0.181 | 0.147 (inactive) | 0.744 | -0.48 | -3.7 (inactive) | 0.0921 (inactive) | -0.305 (inactive)
C=CCOC(=O)[C@H]1[C@@H]2C(=O)O[C@@H](c3ccccc3)[C@@H](c3ccccc3)N2[C@@H](c2ccc(OCCOC(=O)[C@@H]3C[C@@H]4C(=O)N5CCC[C@H]5C(=O)N4[C@@H]3c3ccc(O)cc3)cc2)[C@]12C(=O)Nc1ccc(I)cc12 | -0.384 | 1.04 (inactive) | -0.996 (inactive) | -1.13 (inactive) | 3.91 (inactive) | 1.08 (inactive) | -0.102 (inactive) | 0.0802 (inactive) | -0.686 | -0.083 | 0.773 (inactive) | 0.787 | -1.64 | 2.54 (inactive) | 0.651 (inactive) | 0.571 (inactive)
